Hits are enriched below; roughly 12% of the tested compounds scored in any of these assays.
JMJD2A Tudor inh: inhibitors of human JMJD2A Tudor domain; AID 504339; AlphaScreen JMJD2A-Tudor / H3K4me3 peptide binding; O75164; Potency, µM (highest dose often 114 µM), for inactives: top-dose activity change, negative = inhibition, hits mostly inhibitors; 4.4% of 390,000 active; note: % is set by controls: 0 for no effect and ±100 for the full control effect; nearly all actives have a fitted effect of over 50% in size
BAZ2B block: blocks human BAZ2B; Potency, µM (top dose mostly 114 µM), for the others: at the highest dose activity change, negative = inhibition, hits mostly inhibitors; Q9UIF8; 4.4% of 360,000 active; AlphaScreen BAZ2B-H3K14Ac peptide displacement; note: % is set by controls: 0 for no effect and ±100 for the full control effect; nearly all actives have a fitted effect of over 60% in size
Target sequence (Q9UIF8 whole entry, looked up): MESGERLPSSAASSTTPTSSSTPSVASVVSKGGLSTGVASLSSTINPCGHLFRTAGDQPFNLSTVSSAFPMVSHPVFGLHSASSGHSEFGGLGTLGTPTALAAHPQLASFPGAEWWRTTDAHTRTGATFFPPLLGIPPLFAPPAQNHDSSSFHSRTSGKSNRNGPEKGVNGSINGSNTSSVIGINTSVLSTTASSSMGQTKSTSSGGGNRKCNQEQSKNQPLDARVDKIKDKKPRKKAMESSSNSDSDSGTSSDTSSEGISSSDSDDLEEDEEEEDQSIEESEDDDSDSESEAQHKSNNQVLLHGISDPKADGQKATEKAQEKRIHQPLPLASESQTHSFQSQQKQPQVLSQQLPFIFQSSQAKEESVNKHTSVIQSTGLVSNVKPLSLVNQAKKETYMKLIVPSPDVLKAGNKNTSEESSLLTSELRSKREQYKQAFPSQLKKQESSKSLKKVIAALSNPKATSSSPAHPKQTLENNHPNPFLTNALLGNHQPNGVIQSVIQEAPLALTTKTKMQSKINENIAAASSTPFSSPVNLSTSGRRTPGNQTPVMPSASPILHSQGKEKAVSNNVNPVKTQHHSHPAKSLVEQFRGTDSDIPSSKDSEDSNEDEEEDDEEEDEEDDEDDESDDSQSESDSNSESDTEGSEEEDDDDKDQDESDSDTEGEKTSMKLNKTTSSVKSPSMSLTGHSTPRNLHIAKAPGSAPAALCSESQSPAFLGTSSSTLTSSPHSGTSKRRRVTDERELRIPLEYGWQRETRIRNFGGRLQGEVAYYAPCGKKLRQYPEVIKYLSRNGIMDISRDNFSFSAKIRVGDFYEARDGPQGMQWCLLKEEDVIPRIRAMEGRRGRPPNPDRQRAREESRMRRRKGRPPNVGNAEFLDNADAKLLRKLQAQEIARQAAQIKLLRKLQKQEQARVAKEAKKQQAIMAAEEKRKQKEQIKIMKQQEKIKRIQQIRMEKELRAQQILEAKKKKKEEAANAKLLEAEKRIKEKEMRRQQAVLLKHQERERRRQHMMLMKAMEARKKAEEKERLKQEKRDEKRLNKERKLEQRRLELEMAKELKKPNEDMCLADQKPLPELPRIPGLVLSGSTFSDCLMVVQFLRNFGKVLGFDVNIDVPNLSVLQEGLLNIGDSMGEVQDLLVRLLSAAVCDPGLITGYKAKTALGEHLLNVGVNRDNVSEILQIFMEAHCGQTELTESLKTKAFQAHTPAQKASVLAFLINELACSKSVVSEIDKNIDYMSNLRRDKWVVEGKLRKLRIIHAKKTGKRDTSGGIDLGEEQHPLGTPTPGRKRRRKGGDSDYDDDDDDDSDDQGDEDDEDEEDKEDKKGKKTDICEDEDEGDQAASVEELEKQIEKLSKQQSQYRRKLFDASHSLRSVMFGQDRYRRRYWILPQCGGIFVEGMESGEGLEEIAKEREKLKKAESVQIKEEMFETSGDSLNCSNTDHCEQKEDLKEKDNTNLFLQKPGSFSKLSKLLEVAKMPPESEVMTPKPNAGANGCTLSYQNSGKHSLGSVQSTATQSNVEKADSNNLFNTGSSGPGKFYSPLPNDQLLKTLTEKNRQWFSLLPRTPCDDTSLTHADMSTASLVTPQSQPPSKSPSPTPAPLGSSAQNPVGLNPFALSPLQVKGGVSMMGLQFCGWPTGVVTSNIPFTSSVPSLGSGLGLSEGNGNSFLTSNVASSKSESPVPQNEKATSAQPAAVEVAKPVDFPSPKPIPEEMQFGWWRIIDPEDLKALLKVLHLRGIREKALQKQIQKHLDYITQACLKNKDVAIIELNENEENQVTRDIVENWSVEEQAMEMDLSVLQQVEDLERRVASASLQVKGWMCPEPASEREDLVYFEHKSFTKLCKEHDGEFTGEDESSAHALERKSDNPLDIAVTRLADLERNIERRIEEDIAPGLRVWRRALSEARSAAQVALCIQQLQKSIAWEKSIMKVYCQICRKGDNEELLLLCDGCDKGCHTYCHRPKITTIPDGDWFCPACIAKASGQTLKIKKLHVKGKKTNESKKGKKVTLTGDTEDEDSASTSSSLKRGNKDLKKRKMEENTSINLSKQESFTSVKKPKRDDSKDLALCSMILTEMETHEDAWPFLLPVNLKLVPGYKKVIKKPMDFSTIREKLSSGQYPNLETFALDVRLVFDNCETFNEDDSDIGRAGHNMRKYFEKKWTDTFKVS
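Protein-peptide AlphaScreen: BAZ2B 50 nM, b-H3K14Ac 50 nM, 1x PBS pH 7.4 + 0.01% Tween-20. Preincubation 30 min RT; cpd 30 min RT (top 110 uM); beads 20 min RT, light-protected.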
L3MBTL1 block: L3MBTL1 (human) inhibition. Q9Y468. AlphaScreen L3MBTL1–H3K9me1 peptide binding. Potency, µM (titrated, usually from 57.1 µM), inactives show at the highest dose activity, negative = inhibition, hits mostly inhibitors. 0.66% of 230,000 active. AID 485360; note: % is set by controls: 0 for no effect and ±100 for the full control effect; nearly all actives have a fitted effect of over 60% in size
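AlphaScreen assay: L3MBTL1 (50 nM final) was preincubated 30 min at room temperature with biotinylated H3(1-15)K9me1 peptide (75 nM final), then 30 min with library compounds; streptavidin donor and nickel chelate acceptor beads (10 ug/mL final) added, 30 min dark.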
Sfp inh: Sfp phosphopantetheinyl transferase inhibition. Q9F4F7. Biochemical Sfp PPTase activity, qHTS. Potency, µM, for the others: largest response in the series, negative = inhibition, actives largely listed as inhibitors. 3.5% of 310,000 active;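 note: the enzyme is Sfp with the accession as filed and its product quenches rhodamine fluorescence; 0% = enzyme reaction without inhibitor and -100% = no enzyme wells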
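Compounds were incubated with enzyme (final 15 nM) for 15 min at room temperature before substrate addition started the reaction. Fluorescence at 525 nm excitation, 598 nm emission was recorded immediately and after 30 minutes.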
G9a block: inhibitors of human histone lysine methyltransferase G9a. Q96KQ7. G9a H3K9 monomethylation, AlphaScreen, 2 h. Potency, µM (series often up to 102 µM), inactives show top-dose activity, negative = inhibition, actives largely listed as inhibitors. 8.8% of 350,000 active. AID 504332; note: % is set by controls: 0 for no effect and ±100 for the full control effect; nearly all actives have a fitted effect of over 75% in size
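Step 1: enzyme (final 20 nM) with compound, 15 min RT. Step 2: substrate peptide 500 nM and SAM 20 uM, 2 h RT. Step 3: anti-H3K9me1 antibody and AlphaScreen beads, 10 min, then plate read.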
HP1b binding inh: inhibitors of HP1-beta chromodomain binding to methylated histone tails; Potency, µM (doses to about 114 µM), for inactives: at the top dose activity change, negative = inhibition, hits mostly inhibitors; AID 540317; AlphaScreen HP1-beta / biotin-H3K9me3 peptide binding; 0.56% of 390,000 active; P83916; note: nearly all actives have a fitted effect of over 70% in size
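Compound inhibition of the preformed complex between 50 nM HP1-beta and 50 nM biotinylated H3K9me3 peptide was read by AlphaScreen. Buffer was PBS pH 7.4 with 0.01% Tween-20. Incubations ran 30 min at room temperature, with 10 ug/mL donor/acceptor beads.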
An asterisk follows results filed as active; [ ] = dose if it differs, or a comment. Calls come from the whole dose curve; as a rule, active = well fitted curve in the direction sought with a large enough effect; inconclusive = small, poorly fitted or top-dose-only effect, or another doubt; inactive = no such curve, though single readings can be large; an effect the other way counts as inactive or inconclusive. Potency is the fitted concentration of half-maximal effect.

Results for CSc1cccc(-n2nnc(-c3nsc(NC(=O)c4cccs4)n3)c2C)c1 ?
JMJD2A Tudor inh: -18%; BAZ2B block: -4%; G9a block: -1%[59 µM]; HP1b binding inh: -1%

What do the screens show for `O=C(COC(=O)c1cc([N+](=O)[O-])ccc1N1CCOCC1)Nc1ncc(Cl)cc1Cl`?
JMJD2A Tudor inh: inconclusive; BAZ2B block: 45µM*; Sfp inh: -5%; G9a block: 9%[12.7 µM]; HP1b binding inh: 1%

What do the screens show for `CNc1ccnc(-c2c(C)noc2C)n1`?
Sfp inh: 12%

How did CC[n+]1c(S(=O)(=O)[O-])ccc2ccc(C)cc21 do in these assays?
JMJD2A Tudor inh: -6%; BAZ2B block: 1%; L3MBTL1 block: 0%; Sfp inh: 17%; G9a block: -12%[59 µM]; HP1b binding inh: 39%

What do the screens show for `COc1cc(C2Oc3cc(C4Oc5cc(O)cc(O)c5C(=O)C4O)ccc3OC2CO)ccc1O` (configuration not stated)?
JMJD2A Tudor inh: -14%; BAZ2B block: -31%; L3MBTL1 block: -7%; Sfp inh: -2%; G9a block: 50µM*; HP1b binding inh: 19%

How did COc1ccc(/C=C/c2nc(C#N)c(N3CCCCC3)o2)cc1OC do in these assays?
JMJD2A Tudor inh: -35%; BAZ2B block: inconclusive; G9a block: -28%[59 µM]; HP1b binding inh: 3%

Results for CCOC(=O)CN(C(=O)c1snc(C(N)=O)c1N)C(C(=O)NC1CCCCC1)c1ccc(F)cc1 (configuration not stated) ?
JMJD2A Tudor inh: inconclusive; BAZ2B block: 79µM*; L3MBTL1 block: -5%; Sfp inh: 4%; G9a block: 0%[59 µM]; HP1b binding inh: 42%

How did O=C(COc1ccc2ccccc2c1)N1CCN(C(=O)c2ccco2)CC1 do in these assays?
JMJD2A Tudor inh: -10%; BAZ2B block: 13%; Sfp inh: -11%; G9a block: -37%; HP1b binding inh: 5%

What do the screens show for `CS(=O)(=O)Nc1cccc(-c2ccc3ncnc(NCCN4CCOCC4)c3c2)c1`?
Sfp inh: 34%; G9a block: -8%[0.501 µM]

What do the screens show for `COc1ccccc1CNC(=O)C12CC3CC(CC(C3)C1)C2`?
JMJD2A Tudor inh: 79µM*; BAZ2B block: 38%; L3MBTL1 block: 44%; Sfp inh: 11%; HP1b binding inh: 10%

Results for COc1ccc(C(=O)OC2CC3CC[C@H](C2)N3C(C)=O)cc1OC (some centres not stated) ?
Sfp inh: 13%

How did CC1CCN(C(=O)N[C@@H](Cc2ccccc2)C(=O)O)CC1 do in these assays?
JMJD2A Tudor inh: -13%; BAZ2B block: 20%; L3MBTL1 block: 7%; Sfp inh: 26%; G9a block: -6%; HP1b binding inh: 5%

How did Cc1cc(S(=O)(=O)Nc2cccc(Cl)c2)c(C)s1 do in these assays?
JMJD2A Tudor inh: -1%; Sfp inh: -20%; G9a block: 2%; HP1b binding inh: 45%

Results for CCN(CC)C[C@@H](O)CN1CCCCc2nc(C)c(C)cc21 ?
Sfp inh: 9%

What do the screens show for `CN(C)c1ccc(N=Cc2ccco2)cc1`?
JMJD2A Tudor inh: 28µM*; BAZ2B block: -108%; L3MBTL1 block: inconclusive; Sfp inh: 45µM*; G9a block: 10µM*; HP1b binding inh: 16µM*

Results for O=C(Nc1ccccc1C(F)(F)F)c1ccc2oc(=O)c(S(=O)(=O)c3ccc(F)cc3)cc2c1 ?
JMJD2A Tudor inh: -5%; BAZ2B block: -4%; G9a block: 5%[59 µM]; HP1b binding inh: 12%

How did CC(=O)C1=C(C)NC(SCC(=O)c2ccc(Cl)c(Cl)c2)=C(C#N)C1c1ccco1 (configuration not stated) do in these assays?
JMJD2A Tudor inh: inconclusive; L3MBTL1 block: -29%; Sfp inh: 3.5µM*; G9a block: inconclusive; HP1b binding inh: 19%

Results for CCOc1cccc(C2Oc3nc(SC)nnc3-c3ccccc3N2C(C)=O)c1OC (configuration not stated) ?
JMJD2A Tudor inh: -24%; BAZ2B block: -1%; G9a block: -22%[59 µM]; HP1b binding inh: 19%

What do the screens show for `Cc1ccc(C(=S)N2CCCCCC2)cc1`?
JMJD2A Tudor inh: -23%; BAZ2B block: -18%; L3MBTL1 block: -4%; Sfp inh: 45µM*; G9a block: 10µM*; HP1b binding inh: 16%

What do the screens show for `Cc1ccc(C2=NN(C(=O)c3ccccc3F)C(c3ccccc3F)C2)cc1` (configuration not stated)?
JMJD2A Tudor inh: -19%; BAZ2B block: -38%; Sfp inh: 50µM*; G9a block: 16µM*; HP1b binding inh: -18%

How did CCCCSc1nc2c(c(=O)[nH]c(=O)n2C)n1CCc1ccccc1 do in these assays?
JMJD2A Tudor inh: -18%; BAZ2B block: -3%; L3MBTL1 block: -1%; Sfp inh: 9%; G9a block: inconclusive; HP1b binding inh: 18%

How did COc1cccc(NC(=O)CN(C)C(C)C(=O)NC(C)c2ccc(Cl)cc2Cl)c1 (configuration not stated) do in these assays?
JMJD2A Tudor inh: -14%; BAZ2B block: -2%; L3MBTL1 block: 11%; G9a block: 28µM*; HP1b binding inh: 40%

Results for Nn1c(SCC(=O)Nc2ccc3c(c2)OCCO3)nnc(CCC(=O)O)c1=O ?
JMJD2A Tudor inh: 20µM*; BAZ2B block: -2%; Sfp inh: 6%; G9a block: 3%; HP1b binding inh: 5%

How did Cc1ccc(-c2n[nH]c(=S)n2/N=C/c2cccs2)cc1 do in these assays?
JMJD2A Tudor inh: 28µM*; BAZ2B block: -3%; L3MBTL1 block: -3%; Sfp inh: -27%; G9a block: 1µM*; HP1b binding inh: 1%

How did COc1ccc(-c2nn(-c3ccccc3)cc2/C=N/NC(=O)c2ccc3c(c2)OCO3)cc1 do in these assays?
BAZ2B block: 0%; L3MBTL1 block: -6%; Sfp inh: 15%; G9a block: 47%[12.7 µM]

Results for C=CCn1cccc(C(=O)Nc2ccc(N(C)C)cc2)c1=O ?
JMJD2A Tudor inh: inconclusive; BAZ2B block: -27%; Sfp inh: 10%; G9a block: 13µM*; HP1b binding inh: -21%

High-throughput results: PubChem, National Center for Advancing Translational Sciences (NCATS)
